From PubChem BioAssay AID504916 (The Scripps Research Institute Molecular Screening Center, 2011) come the findings set out here.

The assay addresses 5-hydroxytryptamine receptor 5A (Homo sapiens) (UniProt P47898). The experiment in a line: HTR5A inverse agonists, retest of hits, confirmation, cell-based, luminescence (AID 504916).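 Note: 0% = cells with DMSO and 100% = no cells with DMSO.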 Particulars: HTR5A-expressing cells, inverse agonism, at 9.3 µM, active compounds read high.

Molecules are shown by their SMILES. The list shows a part of the results. The source made the active and inactive calls. The rule behind the calls is not given here.

Sequence of 5-hydroxytryptamine receptor 5A (Homo sapiens) (P47898 whole entry, looked up): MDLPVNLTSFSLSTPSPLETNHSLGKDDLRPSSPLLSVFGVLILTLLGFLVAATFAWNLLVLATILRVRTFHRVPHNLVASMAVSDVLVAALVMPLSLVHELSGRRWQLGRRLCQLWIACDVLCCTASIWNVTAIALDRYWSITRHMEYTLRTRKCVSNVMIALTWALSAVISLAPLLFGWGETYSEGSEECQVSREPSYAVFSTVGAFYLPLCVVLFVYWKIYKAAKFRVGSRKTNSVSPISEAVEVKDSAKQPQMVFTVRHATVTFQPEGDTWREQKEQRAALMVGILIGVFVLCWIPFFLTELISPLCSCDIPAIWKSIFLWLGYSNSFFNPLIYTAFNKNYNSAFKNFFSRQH

With `Cc1cc(C)n(-c2ccc(Cl)c(C(=O)O)n2)n1`, the inhibition is -6.82% (inactive).
In the case of `COc1ccc(-c2nnc(SC(C)C(=O)NC3CC3)o2)cc1` (configuration not stated), the inhibition was 1.03% (inactive).
The value for `O=C(/C=C/c1ccc(Cl)c([N+](=O)[O-])c1)c1ccc(O)cc1` was -8.27% (inactive); that for `CCOC(=O)NC(=O)C(=CNc1cccc(OC)c1)C(=O)NC(=O)OCC` was -98.8% (inactive); that for `CCCCCCCCc1c(O)nc(-n2[nH]c(C)c(CCO)c2=O)[nH]c1=O` was -15.1% (inactive).
As to `Cc1noc(C)c1COc1cccc(C(=O)Nc2cccnc2)c1`, the inhibition was 4.42% (inactive).
The value for `O=c1ccc2c(-c3ccccc3S(=O)(=O)O)c3ccc(O)c(O)c3oc-2c1O` was -16.7% (inactive).
